According to PubChem BioAssay (NCATS):
Results filed as inconclusive are left out. Activity calls are given as the source filed them. The call rests on the fitted dose curve; in most records, active means well fitted inhibition curve with a large enough effect; inconclusive means small, poorly fitted or top-dose-only effect; inactive means flat fitted curve, though single readings scatter.

How the values were obtained:
Assay in all cases: Cytotoxic Profiling of Annotated Libraries Using Quantitative High-Throughput Screening (AID 1296008); further: nearly all actives have a fitted effect of over 60% in size
Conditions in all cases: Five cell lines viability, CellTiter-Glo ATP luminescence, 48-72 h; max response: stronger effect = lower value
[1] = tested on: HEK293
Summary of the method: (§1)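 Compounds were pin-transferred onto cells and incubated 48 or 72 hr at 37 degree Celsius, 95% humidity. CellTiter-Glo was added, plates sat 10 min at room temperature, then ATP-coupled luminescence was imaged as the viability read-out.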

[2] = tested on: HaCat
Summary of the method: as §1

[3] = tested on: KB-3-1
Summary of the method: as §1

[4] = tested on: NIH3T3
Summary of the method: as §1
On the % scale 0 is the no-effect control and ±100 the full control effect; potency means the concentration at half of the fitted maximal effect.

CN(C)C(=O)NC1CCC(CCN2CCN(c3cccc(Cl)c3Cl)CC2)CC1 (stereo unspecified)
inactive: max response [1] -2.35% | outcome [2] | max response [3] -7.32% | max response [4] -6.34%

C=C(C(=O)O)C1CCC2(C)CCC(O)C(C)(O)C2C1 (stereo unspecified)
inactive: max response [1] -0.305% | max response [2] -8.51% | max response [3] 1.37% | max response [4] -18.2%

C=C(C)C1CCC2(C(=O)O)CCC3(C(=O)O)C(CCC4C5(C)CCC(O)C(C)(C(=O)O)C5CCC43C)C12 (stereo unspecified)
inactive: max response [1] 3.45% | max response [2] 3.2% | max response [3] -7.04% | max response [4] 1.18%

CC(=O)O[C@H]1CC[C@H](C)[C@@]2(C)[C@H](OC(C)=O)c3c(C)coc3C(=O)[C@H]12
inactive: max response [1] -27.7% | max response [2] 2.83% | max response [3] 6.49% | max response [4] -5.72%

CC(=O)O[C@H]1[C@H](O[C@H]2[C@@H]3C=CO[C@@H](O[C@@H]4O[C@H](CO)[C@@H](O)[C@H](O)[C@H]4O)[C@@H]3[C@@]3(CO)O[C@@H]23)O[C@@H](C)[C@H](OC(=O)/C=C/c2ccccc2)[C@H]1OC(=O)/C=C/c1ccccc1
inactive: max response [1] -0.402% | max response [2] -13% | outcome [3] | max response [4] 0.432%

CS(=O)(=O)N1CCC(NC(=O)c2[nH]ncc2NC(=O)c2c(Cl)cccc2Cl)CC1
active: Potency [1] 1160 nM | Potency [2] 4610 nM | Potency [3] 820 nM | Potency [4] 2590 nM

COC(=O)N[C@H](C(=O)N1[C@@H]2CC[C@@H](C2)[C@H]1c1nc2ccc(-c3ccc4c(c3)C(F)(F)c3cc(-c5cnc([C@@H]6CCC7(CC7)N6C(=O)[C@@H](NC(=O)OC)C(C)C)[nH]5)ccc3-4)cc2[nH]1)C(C)C
active: Potency [1] 3990 nM
inactive: max response [2] -33.1% | max response [3] -8.63% | max response [4] -14.9%

Cc1cnc(NC(=O)Nc2cc(Br)c(C)cc2OCC2CNCCO2)cn1 (stereo unspecified)
inactive: max response [2] -19%
active: Potency [1] 1300 nM | Potency [3] 14600 nM | Potency [4] 2310 nM

Cc1nc2sc(C(=O)NCc3ccncc3)c(N)c2c(C)c1Cl
inactive: max response [1] -2.15% | max response [2] 0.272% | max response [3] -3.45% | max response [4] -29.7%

CC(=O)O[C@@H]1[C@@H](OC(=O)/C=C/c2ccccc2)[C@@H](OC(C)=O)[C@H](O[C@H]2[C@@H]3C=CO[C@@H](O[C@@H]4O[C@H](CO)[C@@H](O)[C@H](O)[C@H]4O)[C@@H]3[C@@]3(CO)O[C@@H]23)O[C@H]1C
inactive: max response [1] -5.93% | max response [2] -11.2% | outcome [3] | max response [4] -0.931%

CCN1CCN(Cc2ccc(NC(=O)c3ccc(C)c(/C=C/c4cnc5[nH]ccc5c4OC)c3)cc2C(F)(F)F)CC1
active: Potency [1] 1460 nM | Potency [2] 5800 nM | Potency [3] 18400 nM | Potency [4] 5170 nM

CNC(=O)c1ccccc1Nc1nc(Nc2ccc(N3CCNCC3)cc2)ncc1Cl
active: Potency [1] 65.1 nM | Potency [2] 9.2 nM | Potency [3] 25.9 nM | Potency [4] 82 nM

CCC(O)C(C)C1CCC(C(C)C(=O)O)O1 (stereo unspecified)
inactive: max response [1] -7.28% | max response [2] 3.27% | outcome [3] | max response [4] 2.92%

C=CC(=O)Nc1cc(Nc2ncc(Cl)c(-c3c[nH]c4ccccc34)n2)c(OC)cc1N(C)CCN(C)C
active: Potency [1] 2060 nM | Potency [2] 580 nM | Potency [3] 4110 nM | Potency [4] 5800 nM
